Measured values published in PMC5540273 (PLoS ONE, 2017).
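Further: kd values determined as follow-up on hits from a single-replicate KINOMEscan panel screen.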

What follows are molecules tested on T1, GRK3.
T1 construct: gene ADRBK2
In the case of `Cc1nn2c(=O)cc(N3CCOCC3)nc2n1Cc1cccc(Cl)c1Cl` [GSK2342769], the Kd is reported as greater than 10 µM.
`O=C(Nc1n[nH]c2nc(-c3ccccc3)c(Cl)cc12)C1CC1` [SB-734909] was tested, and the Kd was greater than 10 µM.
`Nc1nccc2scc(-c3ccc4c(c3)CCN4C(=O)Cc3ccccc3)c12` [GSK2576924] showed a Kd greater than 10 µM.

The molecules below were run on GSK3A.
For `Nc1n[nH]c2nnc(-c3ccccc3)c(-c3ccccc3)c12` [GW554060], the Kd was 0.3 µM.
Molecule `COc1ccc(-c2coc3ccc(-c4nnc(SCc5cccc(C#N)c5)o4)cc23)cc1` has a Kd of 0.15 µM.
For `O=C(Nc1n[nH]c2nc(-c3ccccc3)c(Br)cc12)C1CC1` [SB-708998], the Kd was 0.41 µM.
`CCCC(=O)Nc1n[nH]c2ncc(-c3cccc4ccccc34)cc12` [SB-642057] showed a Kd of 0.36 µM.
Work on `CCS(=O)c1ccc(-c2coc3ccc(-c4nnc(C)o4)cc23)cc1` (stereo not drawn) yielded a Kd of 0.26 µM.
`O=C(Nc1n[nH]c2nc(-c3ccccc3)c(Cl)cc12)C1CC1` [SB-734909] was tested, and the Kd was 0.39 µM.
